How the values were obtained:
Experiment in all cases: DAPPL (digital affinity profiling via proximity ligation, sequencing); 10 mM Tris-HCl pH 7.5, 50 mM NaCl, 1 mM DTT, 4% glycerol, room temperature, 30 min; GST-TFs on glutathione beads, 16-mer random dsDNA library, 0.1% formaldehyde crosslink after washing; high values mean tight binding
Conditions in all cases: protein: recombinant; tags: N-terminal GST; dsDNA, one strand shown
[1] = target: T1, FLI1 (Homo sapiens, UniProt Q01543 1-452)
T1 sequence: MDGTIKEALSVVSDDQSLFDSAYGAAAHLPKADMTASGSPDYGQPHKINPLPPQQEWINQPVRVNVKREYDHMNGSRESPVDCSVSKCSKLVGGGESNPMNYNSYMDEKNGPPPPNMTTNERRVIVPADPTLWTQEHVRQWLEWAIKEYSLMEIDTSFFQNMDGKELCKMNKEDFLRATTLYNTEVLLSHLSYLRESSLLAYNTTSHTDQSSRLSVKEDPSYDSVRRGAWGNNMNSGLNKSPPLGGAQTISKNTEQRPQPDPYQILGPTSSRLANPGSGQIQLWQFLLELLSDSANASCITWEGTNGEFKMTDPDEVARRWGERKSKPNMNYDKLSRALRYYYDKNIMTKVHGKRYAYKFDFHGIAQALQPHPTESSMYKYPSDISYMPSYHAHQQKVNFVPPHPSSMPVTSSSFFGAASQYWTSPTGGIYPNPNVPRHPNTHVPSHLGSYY
Outline: (§1)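 Beads coated with glutathione captured GST-fused human transcription factors that had been expressed in yeast, and the factors were then given DNA barcodes and pooled with a tag-only sample. The pools were incubated with 200 nmole of a random double-stranded 16-mer DNA library in Tris/NaCl/DTT/glycerol buffer for 30 min at room temperature, washed, crosslinked with 0.1% formaldehyde and proximity-ligated with BsaI/T4 ligase at 37 °C for 1 h. PCR amplification and Illumina NextSeq500 sequencing came last. Binding signal is each hexamer's read frequency for a factor divided by its frequency for the tag-only sample.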

[2] = target: T2, ELK1 (Homo sapiens, UniProt P19419 1-428)
T2 sequence: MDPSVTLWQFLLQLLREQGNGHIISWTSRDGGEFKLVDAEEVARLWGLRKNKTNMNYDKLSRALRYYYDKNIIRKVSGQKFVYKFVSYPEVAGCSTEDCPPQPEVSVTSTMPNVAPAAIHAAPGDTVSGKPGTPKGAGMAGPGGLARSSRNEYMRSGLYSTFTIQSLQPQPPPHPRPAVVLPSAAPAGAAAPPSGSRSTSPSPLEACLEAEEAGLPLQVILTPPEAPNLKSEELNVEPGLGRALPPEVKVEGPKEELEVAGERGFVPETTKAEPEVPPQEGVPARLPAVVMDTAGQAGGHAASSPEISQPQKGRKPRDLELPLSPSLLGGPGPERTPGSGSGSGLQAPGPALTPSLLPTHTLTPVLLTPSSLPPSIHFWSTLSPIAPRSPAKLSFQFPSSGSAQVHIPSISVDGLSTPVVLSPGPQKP
Outline: as §1

[3] = target: T3, GABPA (Homo sapiens, UniProt Q06546 1-454)
T3 sequence: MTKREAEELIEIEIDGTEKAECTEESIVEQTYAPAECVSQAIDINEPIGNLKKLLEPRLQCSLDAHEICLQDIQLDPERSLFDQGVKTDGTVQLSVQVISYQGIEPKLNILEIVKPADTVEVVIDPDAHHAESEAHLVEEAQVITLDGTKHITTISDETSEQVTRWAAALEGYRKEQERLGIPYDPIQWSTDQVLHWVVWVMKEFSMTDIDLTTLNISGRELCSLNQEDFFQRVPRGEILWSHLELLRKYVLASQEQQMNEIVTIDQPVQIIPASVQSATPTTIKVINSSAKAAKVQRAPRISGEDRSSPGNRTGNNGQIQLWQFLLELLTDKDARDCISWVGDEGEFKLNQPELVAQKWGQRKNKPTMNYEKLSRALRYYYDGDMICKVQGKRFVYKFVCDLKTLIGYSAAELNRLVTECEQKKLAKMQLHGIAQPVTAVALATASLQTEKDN
Outline: as §1

[4] = target: T4, ERG (Homo sapiens, UniProt P11308 1-479)
T4 sequence: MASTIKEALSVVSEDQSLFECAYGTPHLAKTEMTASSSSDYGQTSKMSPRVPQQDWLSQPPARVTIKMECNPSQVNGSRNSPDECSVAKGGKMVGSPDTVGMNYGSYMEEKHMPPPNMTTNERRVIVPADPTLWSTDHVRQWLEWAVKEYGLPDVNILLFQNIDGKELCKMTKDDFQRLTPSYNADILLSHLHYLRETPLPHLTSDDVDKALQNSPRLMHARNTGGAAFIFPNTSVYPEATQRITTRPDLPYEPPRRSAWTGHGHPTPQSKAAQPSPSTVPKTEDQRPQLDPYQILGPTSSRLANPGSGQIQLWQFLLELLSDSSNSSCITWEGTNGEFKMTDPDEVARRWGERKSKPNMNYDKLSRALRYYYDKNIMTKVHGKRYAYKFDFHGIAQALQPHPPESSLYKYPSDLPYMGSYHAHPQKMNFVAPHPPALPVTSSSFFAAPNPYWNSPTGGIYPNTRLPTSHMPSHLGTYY
Outline: as §1

[5] = target: ELF1 (Homo sapiens, UniProt P32519 1-619)
Outline: as §1

[6] = target: T5, EHF (Homo sapiens, UniProt Q9NZC4 1-300)
T5 sequence: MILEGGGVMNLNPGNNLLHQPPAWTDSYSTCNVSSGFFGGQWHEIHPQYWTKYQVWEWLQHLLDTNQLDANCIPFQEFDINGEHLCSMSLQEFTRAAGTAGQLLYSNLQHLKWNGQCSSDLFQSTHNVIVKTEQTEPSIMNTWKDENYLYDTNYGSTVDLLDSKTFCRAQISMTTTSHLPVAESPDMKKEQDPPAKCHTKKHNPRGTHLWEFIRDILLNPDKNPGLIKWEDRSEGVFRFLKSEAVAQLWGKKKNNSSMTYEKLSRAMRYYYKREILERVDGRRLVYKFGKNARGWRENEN
Outline: as §1

[7] = target: SPI1 (Homo sapiens, UniProt P17947 1-270)
Outline: as §1

[8] = target: SPIB (Homo sapiens, UniProt Q01892 1-262)
Outline: as §1

[9] = target: T6, ELK3 (Homo sapiens, UniProt P41970 1-407)
T6 sequence: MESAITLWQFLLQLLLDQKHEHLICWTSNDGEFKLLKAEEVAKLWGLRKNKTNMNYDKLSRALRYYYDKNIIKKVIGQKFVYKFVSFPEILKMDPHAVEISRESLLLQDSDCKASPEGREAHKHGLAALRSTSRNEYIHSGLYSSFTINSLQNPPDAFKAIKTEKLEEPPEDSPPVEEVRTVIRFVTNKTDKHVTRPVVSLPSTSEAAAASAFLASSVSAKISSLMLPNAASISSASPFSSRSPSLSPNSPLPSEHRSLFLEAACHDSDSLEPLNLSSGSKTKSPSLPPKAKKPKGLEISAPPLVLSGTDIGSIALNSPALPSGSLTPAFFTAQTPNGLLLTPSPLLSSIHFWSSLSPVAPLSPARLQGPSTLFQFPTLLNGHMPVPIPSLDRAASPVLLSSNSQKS
Outline: as §1

Sequence of SPIB (Q01892 whole entry): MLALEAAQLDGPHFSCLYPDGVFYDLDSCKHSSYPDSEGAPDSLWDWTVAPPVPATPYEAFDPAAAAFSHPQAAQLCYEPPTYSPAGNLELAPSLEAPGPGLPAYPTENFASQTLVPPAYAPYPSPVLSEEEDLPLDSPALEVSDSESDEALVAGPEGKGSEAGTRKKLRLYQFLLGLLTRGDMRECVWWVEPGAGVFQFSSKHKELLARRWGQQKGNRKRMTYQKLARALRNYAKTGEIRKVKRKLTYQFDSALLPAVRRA
Sequence of ELF1 (P32519 whole entry): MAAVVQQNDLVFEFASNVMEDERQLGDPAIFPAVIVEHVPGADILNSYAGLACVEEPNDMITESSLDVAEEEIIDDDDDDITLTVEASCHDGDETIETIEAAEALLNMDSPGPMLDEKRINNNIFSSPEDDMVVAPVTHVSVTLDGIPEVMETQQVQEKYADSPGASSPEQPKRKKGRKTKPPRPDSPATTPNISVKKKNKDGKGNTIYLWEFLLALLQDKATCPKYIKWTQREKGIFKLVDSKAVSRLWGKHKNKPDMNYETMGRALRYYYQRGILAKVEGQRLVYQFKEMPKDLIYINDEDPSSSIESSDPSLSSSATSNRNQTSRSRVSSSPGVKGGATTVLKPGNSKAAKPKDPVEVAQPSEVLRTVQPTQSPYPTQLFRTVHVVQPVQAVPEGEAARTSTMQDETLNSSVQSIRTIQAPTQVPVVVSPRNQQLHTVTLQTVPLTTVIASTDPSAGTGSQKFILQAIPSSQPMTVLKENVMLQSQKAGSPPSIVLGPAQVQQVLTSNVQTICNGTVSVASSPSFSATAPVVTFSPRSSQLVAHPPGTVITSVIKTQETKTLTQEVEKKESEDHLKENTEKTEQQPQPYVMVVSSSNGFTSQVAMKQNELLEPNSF

In the case of TCTTGT, the binding signal [1] is reported as 1.48 fold enrichment (6-mer frequency, TF over GST control), the binding signal [2] is reported as 1.64 fold enrichment (6-mer frequency, TF over GST control) and the binding signal [3] is reported as 1.53 fold enrichment (6-mer frequency, TF over GST control). The binding signal [4] was 1.54 fold enrichment (6-mer frequency, TF over GST control), the binding signal [5] was 1.53 fold enrichment (6-mer frequency, TF over GST control) and the binding signal [6] was 1.57 fold enrichment (6-mer frequency, TF over GST control). For the same sequence, the binding signal [7] was 1.5 fold enrichment (6-mer frequency, TF over GST control), the binding signal [8] was 1.55 fold enrichment (6-mer frequency, TF over GST control) and the binding signal [9] was 1.58 fold enrichment (6-mer frequency, TF over GST control).
With ACAGCT the binding signal [1] was 1.15 fold enrichment (6-mer frequency, TF over GST control), the binding signal [2] was 1.14 fold enrichment (6-mer frequency, TF over GST control) and the binding signal [3] was 1.19 fold enrichment (6-mer frequency, TF over GST control). For the same sequence, the binding signal [4] was 1.17 fold enrichment (6-mer frequency, TF over GST control), the binding signal [5] was 1.16 fold enrichment (6-mer frequency, TF over GST control) and the binding signal [6] was 1.16 fold enrichment (6-mer frequency, TF over GST control). The binding signal [7] was 1.11 fold enrichment (6-mer frequency, TF over GST control), the binding signal [8] was 1.2 fold enrichment (6-mer frequency, TF over GST control) and the binding signal [9] was 1.18 fold enrichment (6-mer frequency, TF over GST control).
CATCCC was tested, and the binding signal [1] was 1.39 fold enrichment (6-mer frequency, TF over GST control), the binding signal [2] was 1.22 fold enrichment (6-mer frequency, TF over GST control) and the binding signal [3] was 1.24 fold enrichment (6-mer frequency, TF over GST control). For the same sequence, the binding signal [4] was 1.29 fold enrichment (6-mer frequency, TF over GST control), the binding signal [5] was 1.29 fold enrichment (6-mer frequency, TF over GST control) and the binding signal [6] was 1.29 fold enrichment (6-mer frequency, TF over GST control). For the same sequence, the binding signal [7] was 1.25 fold enrichment (6-mer frequency, TF over GST control), the binding signal [8] was 1.26 fold enrichment (6-mer frequency, TF over GST control) and the binding signal [9] was 1.24 fold enrichment (6-mer frequency, TF over GST control).
For CACAAG, the binding signal [1] was 1.2 fold enrichment (6-mer frequency, TF over GST control), the binding signal [2] was 1.17 fold enrichment (6-mer frequency, TF over GST control) and the binding signal [3] was 1.15 fold enrichment (6-mer frequency, TF over GST control). For the same sequence, the binding signal [4] was 1.09 fold enrichment (6-mer frequency, TF over GST control), the binding signal [5] was 1.18 fold enrichment (6-mer frequency, TF over GST control) and the binding signal [6] was 1.14 fold enrichment (6-mer frequency, TF over GST control). For the same sequence, the binding signal [7] was 1.12 fold enrichment (6-mer frequency, TF over GST control), the binding signal [8] was 1.13 fold enrichment (6-mer frequency, TF over GST control) and the binding signal [9] was 1.16 fold enrichment (6-mer frequency, TF over GST control).
For GCTTCA, the binding signal [1] was 1.35 fold enrichment (6-mer frequency, TF over GST control), the binding signal [2] was 1.39 fold enrichment (6-mer frequency, TF over GST control) and the binding signal [3] was 1.28 fold enrichment (6-mer frequency, TF over GST control). The binding signal [4] was 1.34 fold enrichment (6-mer frequency, TF over GST control), the binding signal [5] was 1.33 fold enrichment (6-mer frequency, TF over GST control) and the binding signal [6] was 1.4 fold enrichment (6-mer frequency, TF over GST control). For the same sequence, the binding signal [7] was 1.24 fold enrichment (6-mer frequency, TF over GST control), the binding signal [8] was 1.31 fold enrichment (6-mer frequency, TF over GST control) and the binding signal [9] was 1.27 fold enrichment (6-mer frequency, TF over GST control).
CTCGAC was tested, and the binding signal [1] was 1.49 fold enrichment (6-mer frequency, TF over GST control), the binding signal [2] was 1.47 fold enrichment (6-mer frequency, TF over GST control) and the binding signal [3] was 1.53 fold enrichment (6-mer frequency, TF over GST control). The binding signal [4] was 1.47 fold enrichment (6-mer frequency, TF over GST control), the binding signal [5] was 1.53 fold enrichment (6-mer frequency, TF over GST control) and the binding signal [6] was 1.46 fold enrichment (6-mer frequency, TF over GST control). For the same sequence, the binding signal [7] was 1.34 fold enrichment (6-mer frequency, TF over GST control), the binding signal [8] was 1.33 fold enrichment (6-mer frequency, TF over GST control) and the binding signal [9] was 1.36 fold enrichment (6-mer frequency, TF over GST control).
With TTTTAT the binding signal [1] was 1.4 fold enrichment (6-mer frequency, TF over GST control), the binding signal [2] was 1.16 fold enrichment (6-mer frequency, TF over GST control) and the binding signal [3] was 1.42 fold enrichment (6-mer frequency, TF over GST control). For the same sequence, the binding signal [4] was 1.3 fold enrichment (6-mer frequency, TF over GST control), the binding signal [5] was 1.17 fold enrichment (6-mer frequency, TF over GST control) and the binding signal [6] was 1.44 fold enrichment (6-mer frequency, TF over GST control). For the same sequence, the binding signal [7] was 1.44 fold enrichment (6-mer frequency, TF over GST control), the binding signal [8] was 1.37 fold enrichment (6-mer frequency, TF over GST control) and the binding signal [9] was 1.34 fold enrichment (6-mer frequency, TF over GST control).

Reference: article PMC7862700, “An all-to-all approach to the identification of sequence-specific readers for epigenetic DNA modifications on cytosine”
